Compounds with a hit are over-represented: about 1.5% of the library has one in this group of screens.
IDE act: human IDE activators in live cells, primary screen, fluorescence polarization, HEK cells, FAbeta-B substrate; Insulin-degrading enzyme (Homo sapiens), P14735; FAbeta-B cleavage; 0% vehicle, 100% cell-free pure enzyme wells; activation, % at 5.96 µM; hit rate 0.073% among 340,000; AID 493087, 2011;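 active = activation above the mean of all tested compounds plus 3 SD, set per screening campaign, cut at about 17% in these data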
RTF Ca sens inh: cardiac RTF calcium sensitivity inhibitors, primary screen, biochemical, IANBD-TnC fluorescence, EC70 calcium; Troponin I, cardiac muscle (Homo sapiens) + Troponin T, cardiac muscle (Homo sapiens) + …; IANBD-labeled cardiac RTF, Ca2+ fluorescence; inhibition, % at 7.15 µM; hit rate 0.12% among 340,000; AID 493244, 2011;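 active = inhibition above the mean inhibition of all tested compounds plus 3 SD, cut at about 17% in these data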;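 note: assay run at fixed EC70 calcium of 1.6 mM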
CRFBP-R2 agonist: agonists of CRF-BP/CRF-R2 complex, primary screen, cell-based, HEK293, calcium dye fluorescence, uHTS; CRF-binding protein / CRF receptor 2 complex (human); calcium dye fluorescence (FLIPR); percent of saturating CRF peptide response; activation, % at 13.2 µM; hit rate 0.46% among 350,000; AID 588473, 2011;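 active = activation of at least 50%, plus an integration ratio under a set limit after plate pattern correction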
RTF Ca sens act: cardiac RTF calcium sensitivity activators, primary screen, biochemical, IANBD-TnC fluorescence, EC20 calcium; Troponin I, cardiac muscle (Homo sapiens) + Troponin T, cardiac muscle (Homo sapiens) + …; activation, % at 7.2 µM; IANBD-labeled TnC RTF fluorescence at EC20 calcium; 0% EC20 calcium, 100% full calcium; AID 493008, 2010; hit rate 0.24% among 340,000;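 active = activation above the mean over all tested compounds plus 3 SD, cut at about 30% in these data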;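 note: rise in fluorescence read as greater calcium sensitivity of cardiac thin filaments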
TPT1 inhibitor: Candida albicans TPT1 enzyme inhibitors, primary screen, biochemical, fluorescence polarization | recombinant caTPT1, FP RNA substrate dephosphorylation | AID 1962, 2009 | inhibition, % at 5 µM | tRNA 2'-phosphotransferase TPT1 (Candida albicans SC5314) | hit rate 0.81% among 300,000;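 active = inhibition above the mean of all tested compounds plus 3 SD, set per screening campaign, cut at about 24% in these data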
IDE cell inh: human IDE inhibitors in live cells, primary screen, fluorescence polarization, HEK cells, FAbetaB substrate; Insulin-degrading enzyme (Homo sapiens), P14735; FAbetaB cleavage; inhibition, % at 5.59 µM; hit rate 0.41% among 320,000; AID 434962, 2010;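 active = percent inhibition above the average of all tested compounds plus 3 SD, set per screening campaign, cut at about 16% in these data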;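 note: IDE supplied by intact live HEK cells; FP after avidin binding of uncleaved biotin substrate so inhibition keeps polarization high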
caTPT1 confirm: Candida albicans TPT1 inhibitors, confirmation, biochemical, fluorescence polarization, triplicate; hit rate 74% among 2,400; recombinant caTPT1, RNase T1 coupled; AID 2149, 2009; inhibition, % at 5 µM; shares compounds with TPT1 inhibitor;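 active = inhibition above the primary screen limit, the mean inhibition of all tested compounds plus 3 SD, cut at about 25% in these data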
RNase T1 counter: RNase T1 inhibitors, counter-screen for TPT1 inhibitor project, biochemical, fluorescence polarization. hit rate 83% among 2,400. shares compounds with TPT1 inhibitor. RNase T1 cleavage, 1536-well. AID 2153, 2009. inhibition, % at 5 µM;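 active = inhibition above the solvent-only control well mean plus 3 SD, limit set per screening run, cut at about 23% in these data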;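 note: inhibitors block cleavage so intact labeled substrate keeps polarization high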
Of the large screens only hits and unclear results are named; the others gave an inactive call (follow-up assays come after a bar, where shown).

CCOC(=O)c1ccc(NC(=O)c2cn(CCC#N)nc2-c2ccc3c(c2)OCCO3)cc1	none
CN1/C(=C/C2CC(=O)NC2=O)C(C)(C)c2ccccc21 (stereo not given)	none
Cc1cccc(-n2c(N)c(-c3nc4ccccc4n3C)c3nc4ccccc4nc32)c1	TPT1 inhibitor 26.0 | caTPT1 confirm 25.0 | RNase T1 counter 36.1
Cc1cc(=O)[nH]c(N/N=C/c2c(O)n(-c3ccccc3)c(=O)c3ccccc23)n1	TPT1 inhibitor 36 | caTPT1 confirm 32 | RNase T1 counter 39
CCOc1cc(/C=C2/SC(=S)N(Cc3ccccc3)C2=O)ccc1O	TPT1 inhibitor 26, IDE cell inh 83 | caTPT1 confirm 38 | RNase T1 counter 48
O=C(O)C(SC(C(=O)O)c1ccccc1)c1ccccc1 (stereo not given)	none (no result: TPT1 inhibitor, IDE cell inh)
CC(C)N1CCc2c(sc(NC(=O)c3ccc(S(=O)(=O)N4CCOCC4)cc3)c2C(N)=O)C1	TPT1 inhibitor 36 | caTPT1 confirm 43 | RNase T1 counter 56
COc1cccc(CN2CCNC(=O)C2CC(=O)N(Cc2cnn(C)c2)C(C)C)c1 (stereo not given)	none
Cc1cc(=O)[nH]c(SCC(=O)c2ccccc2)c1C#N	TPT1 inhibitor 51 | caTPT1 confirm 31 | RNase T1 counter 45
Cc1ccc2nc(SCC(=O)Nc3ccccc3N3CCOCC3)c(C#N)cc2c1	none
NNC(=O)c1oc2nc(-c3ccco3)cc(-c3ccco3)c2c1N	TPT1 inhibitor 65.8 (no result: IDE act, RTF Ca sens inh, RTF Ca sens act) | caTPT1 confirm 47.8 | RNase T1 counter 60.7
COc1ccc(/C=C2\SC(=S)N(CCCC(=O)N3CCCCC3CCO)C2=O)cc1 (stereo not given)	none
Cc1ccc(SC(C)C(=O)NCc2ccncc2)cc1 (stereo not given)	TPT1 inhibitor 113.6 | caTPT1 confirm inactive | RNase T1 counter inactive
COc1cc2cc(/C=C/C(=O)c3ccco3)c(Cl)nc2cc1OC	TPT1 inhibitor 32.9 | caTPT1 confirm 46.6 | RNase T1 counter 55.9
O=C(N/N=C/c1cccc([N+](=O)[O-])c1)c1ccccc1-n1cccc1	none
O=C(Nc1ccc(F)c(F)c1)C1=COCCO1	none
CCC(CC)C1C(C#N)=C(N)SC(N)=C1C#N	TPT1 inhibitor 39 | caTPT1 confirm inactive | RNase T1 counter inactive
Cc1ccsc1/C=C1/SC(=O)N(CC(=O)N2CCOCC2)C1=O	TPT1 inhibitor 70 | caTPT1 confirm inactive | RNase T1 counter inactive
N#CCCN(C(=O)COC(=O)CCc1c[nH]c2ccccc12)c1ccccc1	none
COc1ccccc1Nc1nc(Cl)c(C=O)s1	TPT1 inhibitor 45 | caTPT1 confirm 70 | RNase T1 counter 83
C[C@@H]1ON(C)[C@H]2C[C@H]3c4[nH]c5ccc(-c6ccc7c(c6)OCO7)cc5c4CCN3C[C@@H]12	none (no result: IDE act, RTF Ca sens inh, RTF Ca sens act, TPT1 inhibitor, IDE cell inh)
CCN(CC)CCCNC(=O)c1cc(-c2ccccc2)c(N2CCCCC2)s1	none
COC(=O)c1ccc(COC(=O)C2CCN(S(=O)(=O)c3c(C)cc(C)cc3C)CC2)o1	none (no result: IDE act, RTF Ca sens inh, RTF Ca sens act, TPT1 inhibitor, IDE cell inh)
CSc1ncc(CN2CCc3c([nH]c4ccccc34)C2c2cccc(O)c2)cn1 (stereo not given)	none
COc1ccccc1C(C)NC(=O)Cc1ccc(S(=O)(=O)N2CCOCC2)s1 (stereo not given)	none

High-throughput results: PubChem BioAssay, several laboratories
